Assay outcomes from PubChem.
HepG2 tox-1: kills HepG2 cells in TGF-b inhibitor counter-screen; HepG2 CAGA-GFP viability, ATP luminescence, 18 h; Potency, µM (top dose mostly 46.1 µM), for the others: at the top dose activity change, negative = cytotoxicity, hits mostly cytotoxic; 410,000 compounds, 0.76% hits
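CellTiter-Glo luminescence gave cytotoxicity after 18 hours at 37 degrees C. The cells were HepG2 CAGA-GFP in 1% FBS DMEM, stimulated with 500 pg/mL TGF-beta after compound addition. %Activity was normalised to no-cell wells (complete cell-killing) and DMSO (no toxicity), and curves were fitted and classified.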
ATXN viability: cell viability loss in ATXN counter-screen. S2 cells (HEK-293 line with an ATXN2-luciferase reporter) viability, CellTiter-Fluor protease fluorescence, 24 h. Potency, µM (highest dose often 56.7 µM), hits mostly cytotoxic. 400,000 compounds, 0.49% hits. AID 651635; further: nearly all actives have a fitted effect of over 40% in size
TGFb SMAD3 inh: blocks TGF-b signaling; AID 588855; HepG2 CAGA-GFP TGF-b/SMAD3 reporter, GFP fluorescence, 18 h; TGF-beta stimulated, 500 pg/mL final; 410,000 compounds, 1.2% hits; Potency, µM (series often up to 46.1 µM), for inactives: at the highest dose activity, negative = inhibition, hits mostly inhibitors; further: on the % scale 0 is the no-effect control and ±100 the full control effect; nearly all actives have a fitted effect of over 65% in size
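First, reporter cells (HEPG2 CAGA-GFP) rested 2 h at 37 degrees C. Next, compounds were pinned in and TGF-beta added to 500 pg/mL final. After 18 h, GFP was imaged per cell and summed per well.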
A549 tox: A549 cytotoxicity, counter-screen for Nrf2 inhibitors | A549 ARE-Fluc cells, CellTiter-Fluor viability, 18-24 h | Potency, µM (doses to about 46 µM), for the others: top-dose activity change, negative = cytotoxicity, most hits filed as inhibitors | 390,000 compounds, 0.16% hits; further: on the % scale 0 is the no-effect control and ±100 the full control effect
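A549 ARE-Fluc cells in 5% FBS OPTI-MEM, 5000 cells/well, rested 2 h then exposed to compounds in concentration-response for 18-24 h at 37 °C. Viability by CellTiter-Fluor fluorescence (Ex 405/Em 525) after 30 min; luciferase luminescence (BugLite, 15 min, RT) read afterwards.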
Nrf2 block: blocks Nrf2 signaling. Potency, µM (series often up to 46 µM), for inactives: at the highest dose activity change, negative = inhibition, most hits filed as inhibitors. 360,000 compounds, 2.1% hits. A549 ARE-Fluc reporter, luciferase luminescence, 18-24 h; further: on the % scale 0 is the no-effect control and ±100 the full control effect; nearly all actives have a fitted effect of over 60% in size
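Nrf2 activity is the BugLite luminescence, read 15 min after reagent at room temperature, following CellTiter-Fluor cytotoxicity readout (30 min, 37C). Compound titrations were applied for 18-24 h to 5000 A549 ARE_Fluc cells/well in 5% FBS OPTI-MEM.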
ATXN2 expr inh: ATXN2 expression inhibition | HEK-293 ATXN2-luciferase reporter, luminescence, 24 h | Potency, µM (doses to about 57 µM), for the others: top-dose activity change, negative = inhibition, most hits filed as inhibitors | 360,000 compounds, 0.72% hits; further: on the % scale 0 is the no-effect control and ±100 the full control effect; nearly all actives have a fitted effect of over 55% in size
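qHTS (up to 57 uM final) was run with 24 h compound exposure of reporter cells at 37 °C. Each well was multiplexed: SteadyGlo luminescence measured ATXN2-luciferase expression after a fluorogenic Gly-Phe-AFC viability readout (25 uM final).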
TGFb confirm: confirmation of TGF-b signaling inhibitors in HepG2 reporter cells. HepG2 CAGA-GFP TGF-b reporter, GFP fluorescence, 18 h; cells stimulated with TGF-beta, 500 pg/mL. 1,600 compounds, 63% hits. shares compounds with TGFb SMAD3 inh. Potency, µM (highest dose often 46.1 µM), for the others: top-dose activity, negative = inhibition, actives largely listed as inhibitors; further: on the % scale 0 is the no-effect control and ±100 the full control effect; nearly all actives have a fitted effect of over 65% in size
HepG2 tox-2: HepG2 cytotoxicity, TGF-b inhibitor counterscreen | shares compounds with TGFb SMAD3 inh | HepG2 CAGA-GFP viability, ATP luminescence, 18 h; cells stimulated with TGF-beta, 500 pg/mL | Potency, µM (titrated, usually from 46.1 µM), inactives show at the highest dose activity, negative = cytotoxicity, hits mostly inhibitors | 1,600 compounds, 27% hits; further: on the % scale 0 is the no-effect control and ±100 the full control effect; nearly all actives have a fitted effect of over 70% in size
CCL64 TGFb inh: TGF-b inhibition, CCL64 orthogonal assay; shares compounds with TGFb SMAD3 inh; CCL64 CAGA-GFP reporter, TGF-b stimulated, GFP fluorescence, 18 h; Potency, µM (titrated, usually from 46.1 µM), for inactives: top-dose activity, negative = inhibition, hits mostly inhibitors; 1,600 compounds, 41% hits; AID 720536; further: nearly all actives have a fitted effect of over 65% in size
TGFb COP inh: TGF-b inhibition validated with COP promoter; shares compounds with TGFb SMAD3 inh; HepG2 COP-GFP TGF-b reporter, GFP fluorescence, 18 h; cells stimulated by added recombinant TGF-beta; Potency, µM (top dose mostly 46.1 µM), for inactives: at the top dose activity, negative = inhibition, hits mostly inhibitors; 1,600 compounds, 3% hits; AID 720537; further: nearly all actives have a fitted effect of over 70% in size
Numbers without * were called inactive; [ ] = another dose, or the depositor's remark. A selection: hits, their analogues and other compounds. The true share with any hit is near 3.8%. The call rests on the fitted dose curve; in most records, active means well fitted curve in the direction sought with a large enough effect; inconclusive means small, poorly fitted or top-dose-only effect, or another doubt; inactive means no such curve, though single readings can be large; an effect the other way counts as inactive or inconclusive. Potency means the concentration at half of the fitted maximal effect.

For CCn1c(/C=C/c2cc(Br)ccc2O)nc2ccccc2c1=O the results were HepG2 tox-1 -43%, ATXN viability inactive, TGFb SMAD3 inh 10µM*, A549 tox 7%, Nrf2 block 26%, ATXN2 expr inh inconclusive, TGFb confirm inconclusive, HepG2 tox-2 inconclusive, CCL64 TGFb inh -3% and TGFb COP inh 24%.
For COc1cccc(Cl)c1NC(=O)N1CCN(c2cc(C)nc3ccccc23)CC1 the results were HepG2 tox-1 -14%, ATXN viability inconclusive, TGFb SMAD3 inh 13µM*, A549 tox inconclusive, Nrf2 block 23µM*, ATXN2 expr inh inconclusive, TGFb confirm -69%, HepG2 tox-2 inconclusive, CCL64 TGFb inh inconclusive and TGFb COP inh 25%.
CCn1c(Sc2ccc([N+](=O)[O-])cn2)nnc1-c1ccco1 was read as HepG2 tox-1 -53%, ATXN viability inactive, TGFb SMAD3 inh inconclusive, A549 tox inconclusive, Nrf2 block 21% and ATXN2 expr inh -16%[11.3 µM].
Screening NC(=O)CC(NC(=O)c1ccc(Br)cc1)c1ccc(N2CCC(Cc3ccccc3)CC2)c([N+](=O)[O-])c1 (centres undefined) returned HepG2 tox-1 -31%, ATXN viability inactive, TGFb SMAD3 inh 10µM*, A549 tox -14%, Nrf2 block inconclusive, ATXN2 expr inh -26%, TGFb confirm inconclusive, HepG2 tox-2 21µM*, CCL64 TGFb inh inconclusive and TGFb COP inh -4%.
`CC(C)C[C@@H](CN1CCC[C@@H]1CN1C(=S)NC[C@@H]1Cc1ccc(O)cc1)N1C[C@H](Cc2ccc(O)cc2)N(CC2CCCCC2)C1=S` gave HepG2 tox-1 -89%, ATXN viability 25µM*, TGFb SMAD3 inh 7.1µM*, ATXN2 expr inh inconclusive, TGFb confirm 16µM*, HepG2 tox-2 inconclusive, CCL64 TGFb inh 5.8µM* and TGFb COP inh inconclusive.
For Clc1ccc2c(c1)-c1ccccc1C1=NCCN12 the results were HepG2 tox-1 -3%, ATXN viability inconclusive and TGFb SMAD3 inh inconclusive.
For COc1ccc(S(=O)(=O)Nc2cc(Sc3ncn[nH]3)c(O)c3ccccc23)cc1 the results were HepG2 tox-1 3.5µM*, TGFb SMAD3 inh 3.2µM*, A549 tox inconclusive, Nrf2 block inconclusive, TGFb confirm 12µM*, HepG2 tox-2 inconclusive, CCL64 TGFb inh 2.6µM* and TGFb COP inh inconclusive.
Screening CC(C)Cc1ccc(C(C)C(=O)Nc2ncccn2)cc1 (centres undefined) returned HepG2 tox-1 -24%, TGFb SMAD3 inh 6%, A549 tox 7%, Nrf2 block -15% and ATXN2 expr inh -15%.
For Cc1cc(C)c(S(=O)(=O)Nc2ccc3c4c(cccc24)CC3)c(C)c1 the results were HepG2 tox-1 -39%, ATXN viability inconclusive, TGFb SMAD3 inh 8.9µM*, A549 tox inconclusive, Nrf2 block -11%, ATXN2 expr inh -31%, TGFb confirm 12µM*, HepG2 tox-2 inconclusive, CCL64 TGFb inh 9.2µM* and TGFb COP inh 33%.
`CC1CCN(CC(=O)Nc2cccc(C(=O)Nc3cccc(C(F)(F)F)c3)c2)CC1` gave HepG2 tox-1 -56%, ATXN viability inconclusive, TGFb SMAD3 inh inconclusive, A549 tox inconclusive, Nrf2 block 30% and ATXN2 expr inh inconclusive.
For Cc1ccc2nc(SCC(=O)N/N=C/c3ccco3)cc(C)c2c1 the results were HepG2 tox-1 -18%, ATXN viability inactive, TGFb SMAD3 inh -21%, A549 tox 1%, Nrf2 block 2% and ATXN2 expr inh -5%.
OCC1OC(n2cnc3c(NCc4ccccc4O)ncnc32)C(O)C1O (centres undefined) was read as HepG2 tox-1 -71%, ATXN viability inconclusive, TGFb SMAD3 inh 1.8µM*, A549 tox -15%, Nrf2 block 18µM*, ATXN2 expr inh inconclusive, TGFb confirm 1.2µM*, HepG2 tox-2 4.1µM*, CCL64 TGFb inh inconclusive and TGFb COP inh 45%.
Screening CCCc1cc(-c2[nH]ncc2-c2ccc(C(=O)OCC)o2)c(O)cc1O returned HepG2 tox-1 20µM*, ATXN viability inconclusive, TGFb SMAD3 inh 10µM*, A549 tox inconclusive, Nrf2 block inconclusive, ATXN2 expr inh -29%, TGFb confirm -14%, HepG2 tox-2 7%, CCL64 TGFb inh inconclusive and TGFb COP inh 1%.
Screening Cc1ccc2c(c1)N(CCC(=O)NCCCOC(C)C)C(=O)C(C)O2 (centres undefined) returned HepG2 tox-1 -4%, ATXN viability inactive, TGFb SMAD3 inh -14%, A549 tox 1%, Nrf2 block 3% and ATXN2 expr inh -3%.
O=Cc1cn(CC(=O)Nc2ccc3c(c2)OCO3)c2ccccc12 was read as HepG2 tox-1 -25%, ATXN viability inconclusive, TGFb SMAD3 inh 7.1µM*, A549 tox -5%, Nrf2 block 2%, ATXN2 expr inh -37%, TGFb confirm 8.2µM*, HepG2 tox-2 3.3µM*, CCL64 TGFb inh 15% and TGFb COP inh 34%.
`COc1ccc(C(CCNCc2ccc(F)cc2)c2ccc(F)cc2)cc1` (centres undefined) gave HepG2 tox-1 7.9µM*, ATXN viability inconclusive, TGFb SMAD3 inh 2.8µM*, A549 tox inconclusive, Nrf2 block inconclusive, ATXN2 expr inh inconclusive, TGFb confirm inconclusive, HepG2 tox-2 16µM*, CCL64 TGFb inh inconclusive and TGFb COP inh inconclusive.
